From PubChem BioAssay (NCI)
About 83,000 compounds went through this panel and 20% of them were active in at least one assay; those are over-represented in the sample as a whole.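 Values shown are percent growth following 48 h exposure of cells in 96-well plates to a single concentration of compound; below 10 was considered active.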 A number with no mark means an inactive call. The source made the active and inactive calls.

Legend:
Test in all cases: NCI-60 one-dose screen, 48 h (100 = growth as untreated, 0 = no growth, -100 = all killed)
Settings in all cases: 10 µM unless noted
DU-145 prostate = tested on: DU-145 prostate
K-562 leukemia = tested on: K-562 leukemia
MALME-3M melanoma = tested on: MALME-3M melanoma
MDA-MB-231 breast = tested on: MDA-MB-231 breast
RXF 393 renal = tested on: RXF 393 renal
SF-268 CNS = tested on: SF-268 CNS
SF-295 CNS = tested on: SF-295 CNS
SF-539 CNS = tested on: SF-539 CNS
UACC-257 melanoma = tested on: UACC-257 melanoma
M14 melanoma = tested on: M14 melanoma

SMILES	growth (DU-145 prostate)	growth (K-562 leukemia)	growth (MALME-3M melanoma)	growth (MDA-MB-231 breast)	growth (RXF 393 renal)	growth (SF-268 CNS)	growth (SF-295 CNS)	growth (SF-539 CNS)	growth (UACC-257 melanoma)	growth (M14 melanoma)
COc1ccc(-c2cn(Cc3cc4ccccc4s3)nn2)cc1OCCN1CCCCC1	85.7%	16.3%	5.75% (active)	45.9%	44.2%	70.8%	70.6%	79.7%	41.1%	-29.4% (active)
C=C(C)[C@@H]1CC[C@]2(COC3CCCCO3)CC[C@]3(C)[C@H](CC[C@@H]4[C@@]5(C)C=C(C=O)C(=O)C(C)(C)[C@@H]5CC[C@]43C)[C@@H]12 (stereo not given in full)	-94.3% (active)	-24.9% (active)	-75.4% (active)	-37.7% (active)	-85.7% (active)	-67.1% (active)	-95.5% (active)	-74.3% (active)	-28.5% (active)	-62.9% (active)
CCCn1c(=S)sc2c(NNC(C)=O)nc(C)nc21	134%	68.8%	101%	103%	98.5%	111%	121%	90.6%	91.7%	108%
COC12C=C/C(=C(/C(=O)OCCSc3ccnn3C)C(=O)CCCCCCCCC3(OC)C=C/C(=C(/C(=O)OCCSc4ccnn4C)C(=O)CCCCCCCC1)O3)O2	23%	1.16% (active)	-32.2% (active)	-11% (active)	-79.1% (active)	16%	-3.35% (active)	-0.264% (active)	40.3%	-3.79% (active)
C#CCOc1cccc(Nc2ncnc3cc(NC(=O)CCl)ccc23)c1	-77.1% (active)	-43% (active)	-73.4% (active)	-78.9% (active)	-75.6% (active)	-55.8% (active)	-92.8% (active)	-80.4% (active)	-43.3% (active)	-56.1% (active)
COc1cc(OC)c2c(=O)c3c(CC=C(C)C)cc(OC)c(O)c3oc2c1	85%	61.4%	114%	91.1%	100%	93.6%	89.7%	91.4%	107%	91%
CNC(=O)c1cc(Oc2ccc3c(c2)sc2nc(-c4ccc(Cl)c(C(F)(F)F)c4)cn23)ccn1	74%	30%	47.4%	77.1%	87.1%	73.7%	48.5%	64.4%	35.9%	69.5%
COc1cc(/C=C2\C(=O)N(CCCOc3cc(O)c4c(=O)cc(-c5ccccc5)oc4c3)c3ccccc32)cc(OC)c1O	86.2%	21.2%	78.5%	97.5%	91.6%	78.5%	101%	80.7%	90.9%	57.1%
Cc1[nH]c(C(=O)Nc2ccccc2OC2CCN(CCN3CCOCC3)CC2)c(Cl)c1Cl	105%	57.5%	106%	75.9%	83.6%	81.5%	97.7%	89.6%	115%	106%
O=C(/C=C/c1cn(-c2ccccc2)nc1-c1ccccc1)CCC(=O)NO	112%	99.6%	104%	105%	102%	97%	96.1%	113%	92.7%	100%
O=C(O)CC(C(=O)O)/C(=C\c1ccccc1)c1ccccc1 (stereo not given)	139%	103%	117%	121%	104%	113%	115%	122%	100%	121%
O=C(CCCCCCCC(=O)N1CCCCC1)N1CCCCC1	106%	114%	115%	94.1%	123%	104%	117%	103%	89.3%	102%
CC1(C)CC[C@]23CC[C@]4(C)[C@H](CC[C@@H]5[C@@]6(C)C/C(=C/O)C(=O)C(C)(C)[C@@H]6CC[C@]54C)[C@H]2[C@H]1OC3	115%	105%	104%	97.6%	121%	108%	103%	101%	101%	103%
[N-]=[N+]=NCC1OC(n2cnc3c(NC(=O)Nc4ccccc4)ncnc32)C2OC(=O)CC12 (stereo not given)	109%	92.7%	96.9%	123%	-28.7% (active)	103%	100%	97.8%	122%	108%
CC(C)(Sc1cc(C(C)(C)C)c(O)c(C(C)(C)C)c1)Sc1cc(C(C)(C)C)c(OC(=O)CCC(=O)O)c(C(C)(C)C)c1	57.2%	69.4%	65.8%	58.3%	67%	57.3%	42.1%	47.8%	61.8%	50.9%
Cc1cc(C)c2c(c1)N(C)c1ncnc(-n3c(C)nc4cc(C)ccc43)c1CC2C (stereo not given)	55.3%	12.4%	45.4%	61.2%	-10.4% (active)	45.9%	9.14% (active)	25.2%	25.8%	25.3%
N#Cc1c(-c2ccccc2)nc2c(c(-c3ccc(Cl)cc3)nn2-c2ccccc2)c1-c1ccc([N+](=O)[O-])cc1	101%	101%	101%	102%	109%	98.6%	98.7%	95.9%	96.2%	97.9%
COc1ccc2c(c1)CC[C@@H]1[C@@H]2CC[C@]2(C)C3C(=CC(COC(C)=O)C4C(=O)N(c5ccc(Cl)cc5)C(=O)C43)C[C@@H]12 (stereo not given in full)	106%	52.4%	101%	103%	110%	91.7%	105%	114%	109%	98.8%
CCSc1ccnc(N)n1	105%	121%	86.3%	104%	125%	93.9%	105%	105%	102%	112%
COc1ccc(C(O)c2cc3c(N)c(C(=O)Nc4cccc5ccccc45)sc3nc2C)cc1 (stereo not given)	1.19% (active)	12%	27.7%	13.6%	27%	9.53% (active)	12.9%	4.62% (active)	35.3%	15%

SMILES	growth (DU-145 prostate)	growth (K-562 leukemia)	growth (MALME-3M melanoma)	growth (MDA-MB-231 breast)	growth (RXF 393 renal)	growth (SF-268 CNS)	growth (SF-295 CNS)	growth (SF-539 CNS)	growth (UACC-257 melanoma)	growth (M14 melanoma)
N#Cc1nn(-c2cc(=O)[nH]c3ccc(Br)cc23)c(N)c1C#N	117%	-12.4% (active)	89.4%	85.3%	115%	108%	101%	105%	93.4%	90.1%
O=[N+]([O-])c1ccccc1Nc1ccc2ccccc2c1	107%	84.8%	106%	91.9%	133%	95.5%	98.3%	97%	92.8%	91.3%
CC(=O)Nc1sc2c(c1-c1nc3ccccc3s1)CNC2	25.6%	13.2%	19%	21.9%	18%	40.4%	13.3%	28.4%	27.6%	21.9%
Clc1ccc(-c2nc(C(Cl)Cl)nc3cc(-c4ccccc4)nn23)cc1	-2.59% (active)	33.2%	46.4%	36.9%	-55% (active)	41.7%	14.3%	44%	52.5%	24.2%
COc1ccc(/C=C2\CN(C(=O)C(Cl)Cl)C/C(=C\c3ccc(OC)c(OC)c3)C2=O)cc1OC	-16% (active)	4.57% (active)	-70.9% (active)	7.12% (active)	-67.1% (active)	17.8%	-39.6% (active)	-23.8% (active)	18.4%	-72.6% (active)
O=C(/C=C/C12c3ccccc3C(c3ccccc31)C1C(=O)NC(=O)C12)c1ccc(I)cc1 (stereo not given)	43.2%	24.8%	86.1%	64%	46%	49.8%	78.5%	83.3%	60.5%	74%
COc1ccc2cc(C(=O)N3CCC([C@@H](C)C(=O)NCc4ccc5c(c4)OCO5)CC3)[nH]c2c1	60.5% [50 µM]	77.2% [50 µM]	44.2% [50 µM]	34.1% [50 µM]	-1.62% [50 µM] (active)	32.9% [50 µM]	48.1% [50 µM]	41.1% [50 µM]	77.8% [50 µM]	65.2% [50 µM]
Cc1cccc(N2C(=O)/C(=C/C(Cl)=C/c3ccc([N+](=O)[O-])cc3)SC2=S)c1C	27.3%	3.9% (active)	-8.54% (active)	-6.22% (active)	-33.6% (active)	40.5%	22.3%	-3.16% (active)	14.3%	22.5%
Nc1ccc(-c2ccncc2)cc1NC(=O)N1CCCC1	105%	102%	69.9%	120%	100%	93.3%	103%	90.1%	59.7%	94.2%
CC(C)n1c2ccc(Br)cc2c2c3c(c4c5ccccc5ccc4c21)C(=O)NC3=O	84.2%	76.4%	105%	110%	98.5%	88.7%	101%	91.5%	113%	92.7%
CC(=O)c1ccc(-n2cc(CN3CCN(c4cc5c(cc4F)c(=O)c(C(=O)O)cn5C4CC4)CC3)nn2)cc1	104%	101%	94.9%	97.1%	72%	85.3%	95.9%	92.6%	96.7%	90.1%
CN1CCN(Cc2ccc(NC(=O)c3cncc(C#Cc4cnc(N)cc4C#N)c3)cc2C(F)(F)F)CC1	21.1%	15.9%	-4.04% (active)	6.83% (active)	13.4%	23.5%	24.5%	-12% (active)	3.84% (active)	-23.1% (active)
Cc1c(O)cc(-c2cnc(N/N=C/c3ccccc3)s2)c(O)c1C	105%	89.9%	107%	101%	102%	91.6%	103%	100%	95.5%	95.9%
CN1CCN(c2ccc(NC3=CC(=O)c4ncncc4C3=O)cc2)CC1	-89.1% (active)	-22.1% (active)	-98.4% (active)	-15.1% (active)	-94.8% (active)	-46.3% (active)	-96.1% (active)	-96.1% (active)	-81.5% (active)	-81.8% (active)
O=c1c2ccccc2n(C[C@H]2CO2)c2ccccc12	2.26% (active)	8.2% (active)	-74.3% (active)	5.95% (active)	-67.1% (active)	-8.61% (active)	5.39% (active)	-22.1% (active)	-10.1% (active)	6.45% (active)
N#Cc1ccccc1-c1ccc(CN2C(=O)S/C(=C\c3ccc(Br)cc3)C2=O)cc1	105%	93.8%	96.8%	95.9%	104%	99.4%	93.1%	99.7%	92.3%	98.2%
CC(C)(C)CC(C)(C)Nc1c(-c2c(O)c3ccccc3oc2=O)nc2sc3ccccc3n12	53.7%	11.8%	50.7%	61.9%	65.9%	48%	3.5% (active)	44%	38.1%	41.7%
COc1cc(/C=C/C(=O)c2cccc(-n3cc(-c4ccc(Cl)cc4)[nH]c3=O)c2)ccc1O	78.1%	17.9%	87.8%	86%	23.7%	71.7%	76.7%	84.2%	68%	85.8%
COc1ccc(Oc2ccc(/C=C/C(=O)c3ccc(OC)c(OC)c3)cc2)cc1	76.6%	66%	92.9%	94.3%	101%	97.1%	87%	100%	78.6%	92.9%
